Experimental findings from PubChem BioAssay (NCI) are described below.

This is part of a sample that, as a whole, favours compounds with a hit. Of some 83,000 tested, about 20% had one in any assay.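 Cells were grown in 96-well plates and exposed to the test compound at a single concentration for 48 hours; results are reported as percent growth, with values below 10 considered active.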 Values without a mark were called inactive. Calls of active or inactive are those of the source.

Common to all, as to assay: NCI-60 one-dose screen, 48 h (100 = growth as untreated, 0 = no growth, -100 = all killed)
Common to all, as to conditions: 10 µM unless noted

Assay [1] has as its system T-47D breast.
Assay [2] concerns BT-549 breast.
For assay [3], the system named is MDA-MB-435 melanoma.
Assay [4] concerns SW-620 colon.
Assay [5] deals with MCF7 breast.
Assay [6] concerns HCT-116 colon.
Assay [7] relates to HCC-2998 colon.
Assay [8] concerns KM12 colon.

In the case of `CCOc1ccc(S(=O)(=O)Nc2ccc3c(c2)N(S(=O)(=O)CC)CCC3)cc1`, the growth in assay [1] is 68.1%; in assay [2], 95.2%; in assay [3], 78.8%; in assay [4] it was 68.3%; in assay [5], 44.9%; in assay [6], 90.8%. Further, the growth was 78.2% in assay [7] and 77% in assay [8].

Regarding `C=C(CN=[N+]=[N-])[C@@H]1CC[C@]2(C)[C@H](CC[C@@H]3[C@H]4[C@H]5OC(=O)[C@@]4(CCC5(C)C)CC[C@]32C)[C@@]1(C)CCC#N`, the growth in assay [1] was 55.6% [100 µM]; in assay [2], 78.7% [100 µM]; in assay [3] it was 76.3% [100 µM]; in assay [4], 87.3% [100 µM]; in assay [5], 64.5% [100 µM]; in assay [6] it was 47.3% [100 µM]. For the same molecule, the values for the growth in assay [7] and in assay [8] were 89.3% [100 µM] and 81.7% [100 µM], respectively.

Take `CC1(C)CC[C@]2(C(=O)OC(=O)[C@]34CCC(C)(C)C[C@@H]3C3=CC[C@@H]5[C@@]6(C)CCC(=O)C(C)(C)[C@@H]6CC[C@@]5(C)[C@]3(C)CC4)CC[C@]3(C)C(=CC[C@@H]4[C@@]5(C)CCC(=O)C(C)(C)[C@@H]5CC[C@]43C)[C@H]2C1`: the growth in assay [1] is 48.1% [100 µM]; in assay [2], 75.3% [100 µM]; in assay [3], 63.2% [100 µM]; in assay [4], 70% [100 µM]; in assay [5] it was 51.8% [100 µM]; in assay [6] it was 41% [100 µM]. Moreover, the values for the growth in assay [7] and in assay [8] were 98.2% [100 µM] and 67.2% [100 µM], respectively.

Regarding `O=c1[nH]c2cc(Cl)c(Cl)cc2n2cc3ncccc3c12`, the growth was 49% in assay [1]; 109% in assay [2]; 87% in assay [3]; 53.4% in assay [4]; 30.4% in assay [5]; 71.1% in assay [6]. In addition, the growth was 88% in assay [7] and 78.4% in assay [8].

Turning to `O=C(Nc1ccccc1)Nc1ccc(C(=O)/C=C/c2ccc(N3CCCC3)cc2)cc1`, the growth in assay [1] is 58.9%; in assay [2], 93.3%; in assay [3], 4.29% (active); in assay [4] it was 83.6%; in assay [5], 66%; in assay [6] it was 52.9%. Further, the growth in assay [7] was 81.4%; in assay [8], 52.5%.

For `CC1(C)C(=O)/C(=C\c2cccnc2)C[C@]2(C)[C@H]3CC[C@@H]4[C@H]5[C@H](C(=O)/C=C/c6cccnc6)CC[C@]5(C(=O)O)CC[C@@]4(C)[C@]3(C)CC[C@@H]12`, the growth in assay [1] was -10% [100 µM] (active); in assay [2], -32.2% [100 µM] (active); in assay [3], -78.2% [100 µM] (active); in assay [4], -21.8% [100 µM] (active); in assay [5], -41.9% [100 µM] (active); in assay [6], -56.7% [100 µM] (active). For the same molecule, the growth is -76.4% [100 µM] (active) in assay [7] and -82.1% [100 µM] (active) in assay [8].

On to `CC(=O)CC(=O)SC1=NCCS1`, for which the growth was 104% in assay [1]; 116% in assay [2]; 106% in assay [3]; 97.7% in assay [4]; 108% in assay [5]; 116% in assay [6]. The growth in assay [7] was 112%; in assay [8], 102%.

Turning to `Nc1cc(C(=O)O)[nH]c(=S)n1`, the growth in assay [1] was 105%; in assay [2], 69.1%; in assay [3], 98%; in assay [4], 101%; in assay [5], 96.2%; in assay [6], 100%. Moreover, the growth was 95.3% in assay [7] and 98.9% in assay [8].

On to `C=C(C)[C@@H]1CC[C@]2(C(=O)NCCCCCCN(CCCN)CCCN)CC[C@]3(C)[C@H](CC[C@@H]4[C@@]5(C)CC[C@H](OCCCN)C(C)(C)[C@@H]5CC[C@]43C)[C@@H]12`, for which the growth in assay [1] is 85.3% [100 µM]; in assay [2] it was 118% [100 µM]; in assay [3], 89.6% [100 µM]; in assay [4], 7.33% [100 µM] (active); in assay [5] it was 14.5% [100 µM]; in assay [6], 12.6% [100 µM]. The growth in assay [7] is 77.1% [100 µM]; in assay [8], 31.5% [100 µM].

Regarding `Cc1ccc(NC(=O)N[C@@H](Cc2cc(F)cc(F)c2)C(=O)N[C@@H]2C(=O)N3CCC[C@H]3C(=O)N3CCCC[C@H]3C(=O)N[C@@H](C)C(=O)N3C[C@H](C)C[C@H]3C(=O)O[C@H]2C)cc1`, the growth in assay [1] is 19.7%; in assay [2] it was 19.6%; in assay [3] it was 18.5%; in assay [4], 35.6%; in assay [5], 23.1%; in assay [6], 11.2%. Also, the growth in assay [7] was 24.6%; in assay [8], 37.8%.

On to `CCOC(=O)c1nn(C2CCCCO2)c2ccc(NC(=O)CN3CCCC3)cc12` (configuration not stated), for which the growth is 102% in assay [1]; 94.3% in assay [2]; 102% in assay [3]; 97.2% in assay [4]; 95.9% in assay [5]; 89.9% in assay [6]. The growth in assay [7] is 101%; in assay [8], 103%.

Turning to `Cc1cccc(C[C@H](NC(=O)Nc2ccc(Cl)cc2F)C(=O)N[C@@H]2C(=O)N3C[C@H](OC(=O)CCN(C)C)C[C@H]3C(=O)N3CCCC[C@H]3C(=O)N[C@@H](C)C(=O)N3C[C@H](C)C[C@H]3C(=O)O[C@H]2C)c1`, the growth was 13.8% in assay [1]; 4.55% (active) in assay [2]; 14.6% in assay [3]; 30.2% in assay [4]; 13.4% in assay [5]; -29% (active) in assay [6]. For the same molecule, the figures for the growth in assay [7] and in assay [8] were 19% and 23%, respectively.

On to `COc1ccc(-c2ccc(NNC(=O)c3ccc(F)cc3)nn2)cc1OC`, for which the growth in assay [1] is 20%; in assay [2] it was 58.4%; in assay [3], 83.2%; in assay [4], 75.1%; in assay [5], 51.1%; in assay [6] it was 66.2%. For the same molecule, the figures for the growth in assay [7] and in assay [8] were 90.5% and 92.3%, respectively.

As for `O=[N+]([O-])c1cc([N+](=O)[O-])c(C(F)(F)F)cc1NN=C(c1ccc(O)cc1)c1ccc(O)cc1`, the growth in assay [1] was -6.47% (active); in assay [2], 132%; in assay [3], 99.1%; in assay [4], 106%; in assay [5] it was -10.1% (active); in assay [6] it was -82.4% (active). Moreover, the growth is -55.5% (active) in assay [7] and 84% in assay [8].
